The list is not random: actives were taken first. Their share in the collection is about 8.6%.
Marburg entry: inhibitors of Marburg virus binding or entry into cells; AID 720532; Potency, µM (series often up to 49.2 µM), inactives show at the top dose activity change, negative = inhibition, hits mostly inhibitors; actives 6.5% (n = 18,000); Marburg virus pseudotype entry/binding inhibition, cell-based
Lassa entry: inhibitors of Lassa virus binding or entry into cells | Lassa virus pseudotyped entry inhibition, cell-based qHTS | Potency, µM (highest dose often 49.2 µM), for inactives: top-dose activity change, negative = inhibition, actives largely listed as inhibitors | actives 4.1% (n = 18,000) | AID 720533
* hit, by the source's call; ? = inconclusive; . = no result shown; ! = not confirmed by another sample; [ ] = remark or other dose. Calls come from the whole dose curve; tested in HEK293 cells. % is set by controls: 0 for no effect and ±100 for the full control effect; potency is the fitted concentration of half-maximal effect.

SMILES	Marburg entry	Lassa entry
COc1ccc(/C=C/C(=O)CC(=O)/C=C/c2cccc(O)c2OC)cc1O	8.9µM*	10µM*
CCCCN1CCC[C@H]1CNC(=O)c1cc(C#N)c2ccccc2c1OC	10µM*	?
Cc1c(C(=O)NCCN2CCC(c3ccccc3)CC2)cnn1-c1nccc(-c2cccs2)n1	13µM*	-26%
C=CCOC(=O)N[C@H](C(C(=O)OC)=C(C)NCc1ccccc1)c1ccc2c(c1)OCO2	?	-12%[8.59 µM]
CCCCCC(=O)N1C[C@@H](n2cc(COC(=O)c3ccccc3)nn2)[C@H](O)C[C@H]1c1ccc(OC)cc1	26%	-20%
OC(CCN1CCCCC1)(c1ccccc1)C1CC2C=CC1C2 (centres undefined)	10µM*	22µM*!
CN(C)CCCn1cc(C2=C(c3c[nH]c4ccccc34)C(=O)NC2=O)c2ccccc21	7.1µM*	?
Cc1cnc(-n2ncc(C(=O)NCCc3cccnc3)c2C)nc1-c1ccc(F)cc1	?	-13%
CN(C)Cc1ccccc1	8%	-16%
CC1=CC(=O)c2c(O)cccc2C1=O	4µM*	3.2µM*
CN(C)Cc1ccccc1-c1nc(N2CCOCC2)c2ccccc2n1	18µM*	-11%
Cc1ccccc1-c1nc(NCCN2CCOCC2)c2ccccc2n1	-16%	-3%
CCCC[C@]12Cc3cc(C#N)ccc3[C@H](O1)c1c(cc(C)n(Cc3ccccc3)c1=O)O2	-23%[8.59 µM]	-8%[8.59 µM]
Cc1ccc(C(C)C)c(O)c1	4%	-7%
CCN1CCN(c2cc(-c3ccc(F)cc3)c3c(n2)CCCCCC3)CC1	7.9µM*	13µM*
COc1cc2c(cc1OC)[C@H](C)NCC2	-19%[17.8 µM]	5%[17.8 µM]
Cc1ccc(NC(=O)c2ccnc(N3CCCC3)c2)cc1-c1ccc(C(=O)NCC2CC2)cc1	45%	.
CNc1ncnc2c1ncn2[C@@H]1O[C@H](CO)[C@@H](O)[C@@H]1O	7%[17.8 µM]	-13%[17.8 µM]
COC(=O)[C@H]1[C@H](CCc2ccccc2)NC(=O)N(Cc2ccccc2)[C@H]1C	-15%[8.59 µM]	.
CCCCC(F)(F)[C@@]1(O)CC[C@H]2[C@@H](CC(=O)[C@@H]2CCCCCCC(=O)O)O1	3%	-16%
CCN1C(=NCc2cccc(Cl)c2)N[C@@H](CCc2ccccc2)[C@H](C(=O)OC)[C@H]1C	65%[8.59 µM]	-21%[8.59 µM]
COc1cc(C=O)ccc1O	0%	-4%
CS(=O)(=O)Nc1ccc(N=Cc2c(O)[nH]c3ccccc23)cc1	131%	83%
CC(C)OC(=O)c1cc2c(OCC(O)CNC(C)(C)C)cccc2[nH]1 (centres undefined)	35µM*	-12%
CCOc1ccc(C=C2SC(=O)N(CCN)C2=O)cc1	11µM*	13µM*
SMILES	Marburg entry	Lassa entry
O=C(Nc1ccc([N+](=O)[O-])cc1Cl)c1cc(Cl)ccc1O	5µM*!	1.1µM*
COC(=O)CC=C[C@H](C)[C@@H](NC(=O)C(F)(F)F)c1ccccc1Br	-21%[8.59 µM]	-1%[8.59 µM]
COC1C(O)C(OC2CC[C@]3(C=O)C4C(OC(C)=O)C[C@@]5(C)C(C6=CC(=O)OC6)CC[C@]5(O)C4CC[C@]3(O)C2)OC(C)C1OC(C)=O (some centres undefined)	-13%	0%
O=C1c2ccccc2C(=O)N1CCCC[C@]12Cc3c(ccc4ccccc34)[C@H](O1)c1c(cc(-c3ccccc3)oc1=O)O2	?	-13%[8.59 µM]
Cc1ccc(CN2C=CCCS2(=O)=O)cc1	4%	-9%
CCCCCC(=O)N1C[C@H](O)[C@@H](n2cc(C3CC3)nn2)C[C@H]1c1ccc(Cl)cc1	-8%	0%
COc1ccc2c(c1)[nH]c1c(C)nccc12	22µM*	4%
CCCC(=O)O[C@]1(C(=O)CO)CC[C@H]2[C@@H]3CCC4=CC(=O)CC[C@]4(C)[C@H]3[C@@H](O)C[C@@]21C	-5%	-2%
C=C1CCC2C(C)(CO)C(O)CCC2(C)C1C/C=C1\C(=O)OCC1O (centres undefined)	11µM*	?
CC1=CC[C@@H](COc2ccccc2)O[C@@]2(C1)C(=O)Nc1cccc(Br)c12	4%[8.59 µM]	41%[8.59 µM]
CC1CCC2C(C)C(=O)OC3OC4(C)CCC1C32OO4 (centres undefined)	-7%	?
COC(=O)C1=C2C=CCCN2C(=O)NC1c1ccccc1 (centres undefined)	-17%[8.59 µM]	-9%[8.59 µM]
N#Cc1cccc(-c2nc(N3CCNCC3)c3ccccc3n2)c1	16µM*	-1%
CC1=CC[C@@H](COc2ccccc2)O[C@@]2(C1)C(=O)N(Cc1ccc(Br)cc1)c1cccc(Br)c12	46%[8.59 µM]	10%[8.59 µM]
CCOC(=O)[C@]12C[C@]3(C)CCN(C(=O)N[C@@H]1c1ccccc1)[C@@H]32	34%[8.59 µM]	-19%[8.59 µM]
C[C@@]12CC[C@@H]3c4ccc(O)cc4C[C@H](CCCCCCCCCS(=O)CCCC(F)(F)C(F)(F)F)[C@H]3[C@@H]1CC[C@@H]2O (some centres undefined)	11%	?
C#C[C@]1(O)CC[C@H]2[C@@H]3CCC4=CC(=O)CC[C@@H]4[C@H]3C(=C)C[C@@]21CC	8%	-20%
C=CCOC(=O)C(C(C)=O)[C@@H](NC(=O)OC)c1cccs1 (some centres undefined)	-6%[8.59 µM]	-15%[8.59 µM]
C=CC[C@H]1C[C@H]2CC=CP(=O)(O2)O1	-35%	-11%
COC(=O)C1=C(C(=O)OC)[C@@H]2N(C)c3ccccc3[C@@]23C[C@@H](C(=O)OC)N(C(=O)NC(C)(C)C)C3=N1	14%[8.59 µM]	.
COc1ccc(C[C@H](N)C(=O)N[C@H]2[C@@H](O)[C@H](n3cnc4c(N(C)C)ncnc43)O[C@@H]2CO)cc1	4µM*	4.5µM*
C[C@]12[C@H](O)CC3C(CC[C@@H]4C[C@@H](O)CC[C@]34C)[C@@]1(O)CC[C@@H]2C1=CC(=O)OC1 (some centres undefined)	?	1.1µM*
C[C@@H]1CNCCN1S(=O)(=O)c1cccc2cnccc12	-25%	5%
CC(C)ON(C(C(=O)NO)C(C)C)S(=O)(=O)c1ccc(-c2ccccc2)cc1 (centres undefined)	6.3µM*	6.3µM*
C[C@H]1CN(C2CCCCC2)C(=O)[C@H]1CC(=O)Nc1ccccc1	19%	-25%
SMILES	Marburg entry	Lassa entry
O=[N+]([O-])c1ccc(O)c([N+](=O)[O-])c1	21%	0%
CC(C)=CCCC(C)=CCON=C1C[C@@H](O)[C@@H](O)[C@@H]2[C@H]3C(=O)N(c4ccc(F)cc4F)C(=O)[C@@H]3CC[C@H]12	?	8%[8.59 µM]
CN1CCN2c3ccccc3Cc3ccccc3C2C1 (centres undefined)	35µM*	?
CSc1ccc2c(c1)[C@H](N1CCN(C)CC1)Cc1ccccc1S2	11µM*	28µM*!
COc1ccc([C@]23Cc4ccccc4[C@H](O2)C2=C(CCCC2=O)O3)cc1	57%[8.59 µM]	-4%[8.59 µM]
COc1ccc(-c2oc3cc(OC)c(OC(C)=O)c(OC)c3c(=O)c2OC)cc1OC(C)=O	1%	0.32µM*
CCN1C(=NCc2cc(OC)c(OC)c(OC)c2)NC(c2cccc(F)c2)C(C(=O)OC)=C1C (centres undefined)	-5%[8.59 µM]	22%[8.59 µM]
C#CCCCON=C1C[C@@H](O)[C@H](O)[C@H]2[C@@H]3C(=O)N(C[C@@H]4CCCO4)C(=O)[C@@H]3CC[C@H]12	4%[8.59 µM]	?
